Measurements: PubChem BioAssay (NCI)
This is part of a sample that, as a whole, favours compounds with a hit. Of some 83,000 tested, about 20% had one in any assay.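 Single-concentration screen, 48 h exposure, 96-well plates. Endpoint: percent growth. Below 10 = active.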 Active and inactive are the calls of the source.

Key:
Assay in all cases: NCI-60 one-dose screen, 48 h (100 = growth as untreated, 0 = no growth, -100 = all killed)
Settings in all cases: 10 µM unless noted
SK-MEL-2 melanoma = system: SK-MEL-2 melanoma
EKVX NSCLC = system: EKVX NSCLC
SN12C renal = system: SN12C renal
UO-31 renal = system: UO-31 renal
TK-10 renal = system: TK-10 renal
ACHN renal = system: ACHN renal
CAKI-1 renal = system: CAKI-1 renal
A498 renal = system: A498 renal
CCRF-CEM leukemia = system: CCRF-CEM leukemia
MOLT-4 leukemia = system: MOLT-4 leukemia

Measured: growth

CCn1cc(C(=O)NNC(=S)Nc2ccc(C)cc2)c(=O)c2ccc(C)nc21
inactive: SK-MEL-2 melanoma 104% | EKVX NSCLC 101% | SN12C renal 88.6% | UO-31 renal 78.9% | TK-10 renal 100% | ACHN renal 95.5% | CAKI-1 renal 95.4% | A498 renal 76.4% | CCRF-CEM leukemia 90.7% | MOLT-4 leukemia 102%

O=C(c1nn(-c2ccccc2)c2c1CC(NCc1ccc(F)cc1)CC2)N1CCCCC1 (stereo not given)
inactive: SK-MEL-2 melanoma 103% | EKVX NSCLC 97.6% | SN12C renal 105% | UO-31 renal 74.2% | TK-10 renal 92.5% | ACHN renal 104% | CAKI-1 renal 85% | A498 renal 120% | CCRF-CEM leukemia 108% | MOLT-4 leukemia 73.5%

COc1ccc2c(c1)c(-c1nc(-c3c[nH]c4ccncc34)cs1)cn2C
active: SK-MEL-2 melanoma -45.2% | EKVX NSCLC -53.3% | SN12C renal -72% | UO-31 renal -88% | ACHN renal -96.7% | CAKI-1 renal -86.3% | CCRF-CEM leukemia -45.2% | MOLT-4 leukemia -42.8%
inactive: TK-10 renal 43.4% | A498 renal 65.7%

NC(=O)C(=O)c1ccccc1NC=O
inactive: SK-MEL-2 melanoma 112% | EKVX NSCLC 101% | SN12C renal 96.6% | UO-31 renal 60.9% | TK-10 renal 107% | ACHN renal 94.8% | CAKI-1 renal 75.2% | A498 renal 120% | CCRF-CEM leukemia 99.1% | MOLT-4 leukemia 108%

O=C(CSc1oc(-c2ccccc2)nc1S(=O)(=O)c1ccccc1)Nc1ccc(F)cc1
inactive: SK-MEL-2 melanoma 87.6% | EKVX NSCLC 78.2% | SN12C renal 89% | UO-31 renal 76.8% | TK-10 renal 91.8% | ACHN renal 80.2% | CAKI-1 renal 73.1% | A498 renal 82.6% | CCRF-CEM leukemia 84.7% | MOLT-4 leukemia 73.3%

Cc1[nH]c(C(=O)Nc2ccc(C(=O)N3CCN(c4cc5c(cc4F)c(=O)c(C(=O)O)cn5C4CC4)CC3)cc2OC(C)C)c(Cl)c1Cl
inactive: SK-MEL-2 melanoma 105% | EKVX NSCLC 80.5% | SN12C renal 31.2% | UO-31 renal 56.2% | TK-10 renal 82.7% | ACHN renal 67.9% | CAKI-1 renal 74.8% | A498 renal 55.6% | CCRF-CEM leukemia 53% | MOLT-4 leukemia 93.3%

Cc1c(-c2ccc(O)cc2)n(Cc2ccc(OCCN3CCCCCC3)cc2)c2ccc(O)cc12
inactive: SK-MEL-2 melanoma 106% | EKVX NSCLC 75.2% | SN12C renal 81% | UO-31 renal 52.6% | TK-10 renal 78% | ACHN renal 91.9% | CAKI-1 renal 50.6% | A498 renal 53.7% | CCRF-CEM leukemia 57.5% | MOLT-4 leukemia 39.8%

CCC(C(=O)[C@@H](C)[C@@H](O)[C@H](C)[C@@H]1O[C@@H]([C@@H](CC)C(=O)ONC(=O)c2ccccc2)CC[C@@H]1C)[C@H]1O[C@]2(C=CC(=O)[C@]3(CC[C@@](C)([C@H]4CC[C@](O)(CC)[C@H](C)O4)O3)O2)[C@H](C)C[C@@H]1C (stereo not given in full)
inactive: EKVX NSCLC 33.5% | TK-10 renal 52.8% | CAKI-1 renal 16.5% | A498 renal 16.8%
active: SK-MEL-2 melanoma -4.05% | SN12C renal -48.6% | UO-31 renal -95.1% | ACHN renal -47.3% | CCRF-CEM leukemia -11.2% | MOLT-4 leukemia -2.14%

CCOC(=O)Cc1cnc(N/N=C(\C)c2cc3ccccc3o2)s1
inactive: SK-MEL-2 melanoma 113% | EKVX NSCLC 85.1% | SN12C renal 99.1% | UO-31 renal 64.7% | TK-10 renal 144% | ACHN renal 90.7% | CAKI-1 renal 81.6% | A498 renal 113% | CCRF-CEM leukemia 92.5% | MOLT-4 leukemia 55.5%

CN(C)CCNC(=O)c1cc2c3cc(Cl)ccc3[nH]c2c2ncccc12
inactive: SK-MEL-2 melanoma 47.9% | EKVX NSCLC 22.1% | SN12C renal 10.2% | TK-10 renal 42.8% | ACHN renal 10.2% | CAKI-1 renal 23.8% | A498 renal 26.7%
active: UO-31 renal 6.68% | CCRF-CEM leukemia -13.2% | MOLT-4 leukemia -12.4%

COc1cc2ncnc(Nc3ccc(F)c(Cl)c3)c2cc1OCC(=O)N1CCN(c2ccccc2)CC1
inactive: SK-MEL-2 melanoma 102% | EKVX NSCLC 77.6% | SN12C renal 80.4% | UO-31 renal 46.5% | TK-10 renal 42.4% | ACHN renal 50.6% | CAKI-1 renal 50.6% | A498 renal 61.2% | CCRF-CEM leukemia 103% | MOLT-4 leukemia 90.3%

Cc1ccc(NC(=O)Cn2cc(CN3CCN(c4ccnc5cc(Cl)ccc45)CC3)nn2)cc1
active: CCRF-CEM leukemia -31.6% | MOLT-4 leukemia -15.7%
inactive: SK-MEL-2 melanoma 114% | EKVX NSCLC 80.7% | SN12C renal 93.9% | UO-31 renal 62.7% | TK-10 renal 95.4% | ACHN renal 81.1% | CAKI-1 renal 73.1% | A498 renal 88%

C=C1C(=O)O[C@H]2[C@H]1CC/C(COC(=O)C(=O)c1cn(C)c3ccc(Cl)cc13)=C\CC[C@@]1(C)O[C@@H]21
active: SK-MEL-2 melanoma -60.8% | EKVX NSCLC -59.5% | SN12C renal -69% | UO-31 renal -93.5% | TK-10 renal -91.1% | ACHN renal -91.8% | CAKI-1 renal -75.7% | A498 renal -96.9% | CCRF-CEM leukemia -34.9% | MOLT-4 leukemia -15.4%

C=CCN=c1sc2c(n1NC(=O)c1cc3ccc1CCc1ccc(cc1)CC3)C(=O)c1ccccc1C2=O
active: SK-MEL-2 melanoma -17.3% | EKVX NSCLC -20.2% | SN12C renal -96.6% | UO-31 renal -35.2% | ACHN renal -95.3% | CCRF-CEM leukemia -3.65% | MOLT-4 leukemia -15.5%
inactive: TK-10 renal 58.3% | CAKI-1 renal 20.3% | A498 renal 56%

CCN1C(=O)N(CC)C2C1NN=c1s/c(=C\c3ccccc3F)c(=O)n12 (stereo not given)
inactive: SK-MEL-2 melanoma 37.2% | EKVX NSCLC 53% | SN12C renal 23.9% | UO-31 renal 40.4% | TK-10 renal 70.3% | ACHN renal 27.5% | CAKI-1 renal 17.4% | MOLT-4 leukemia 10.2%
active: A498 renal 3.4% | CCRF-CEM leukemia 8.85%

O=C(CSc1nnc(-c2cnccn2)n1-c1ccccc1)c1ccc(Cl)cc1
inactive: SK-MEL-2 melanoma 96.4% | EKVX NSCLC 103% | SN12C renal 87.5% | UO-31 renal 94.2% | TK-10 renal 99.2% | ACHN renal 99.8% | CAKI-1 renal 102% | A498 renal 93.1% | CCRF-CEM leukemia 92.1% | MOLT-4 leukemia 93.4%

COc1cc(OC)c(/C=C/C(=O)c2c(OC)cccc2OC)c(OC)c1
active: SK-MEL-2 melanoma -14.9%
inactive: EKVX NSCLC 42.9% | SN12C renal 24.1% | UO-31 renal 28.9% | TK-10 renal 33.5% | ACHN renal 19.6% | CAKI-1 renal 14.8% | A498 renal 21.4% | CCRF-CEM leukemia 16.2% | MOLT-4 leukemia 18.6%

COc1ccc(/C=N/C2=C(C#N)C(c3ccccc3)c3ccc4ccccc4c3O2)cc1 (stereo not given)
active: CCRF-CEM leukemia 9.58%
inactive: SK-MEL-2 melanoma 49.4% | EKVX NSCLC 42.9% | SN12C renal 38% | UO-31 renal 29.6% | TK-10 renal 59.7% | ACHN renal 35.4% | CAKI-1 renal 28% | A498 renal 19.3% | MOLT-4 leukemia 19.2%

Fc1cc2c(cc1Cl)N(c1ncnc3ccc(-c4ccc5n[nH]nc5c4)cc13)CC2
active: A498 renal -2.78%
inactive: SK-MEL-2 melanoma 89% | EKVX NSCLC 52.8% | SN12C renal 64.9% | UO-31 renal 44.3% | TK-10 renal 46% | ACHN renal 50.1% | CAKI-1 renal 49.3% | CCRF-CEM leukemia 92.9% | MOLT-4 leukemia 90.5%

O=C(CSC(=S)n1cnnc1)NC(=O)c1ccccc1
inactive: SK-MEL-2 melanoma 106% | EKVX NSCLC 104% | SN12C renal 103% | UO-31 renal 87.8% | TK-10 renal 101% | ACHN renal 105% | CAKI-1 renal 104% | A498 renal 106% | CCRF-CEM leukemia 99.2% | MOLT-4 leukemia 102%

CS(=O)(=O)Nc1cncc(-c2ccc3ncnc(Nc4cncc(Cl)c4)c3c2)c1
inactive: SK-MEL-2 melanoma 67.6% | EKVX NSCLC 96.1% | SN12C renal 84.3% | UO-31 renal 77.7% | TK-10 renal 65.2% | ACHN renal 96% | CAKI-1 renal 94.9% | A498 renal 70.5% | CCRF-CEM leukemia 35.7% | MOLT-4 leukemia 78.4%

COCCOc1cc2ncnc(N3CCN(c4cc(S(C)(=O)=O)c(C)cc4Cl)CC3)c2cc1OCCOC
inactive: SK-MEL-2 melanoma 95.3% | EKVX NSCLC 90.4% | SN12C renal 87.2% | UO-31 renal 61.8% | TK-10 renal 104% | ACHN renal 100% | CAKI-1 renal 101% | A498 renal 88.2% | CCRF-CEM leukemia 89.5% | MOLT-4 leukemia 79.4%

O=C(Nc1ccccc1)Nc1ncnc2c1ncn2-c1ccc(Cl)cc1
inactive: SK-MEL-2 melanoma 107% | EKVX NSCLC 86.7% | SN12C renal 63.1% | UO-31 renal 70.3% | TK-10 renal 58.9% | ACHN renal 69.5% | CAKI-1 renal 93.9% | A498 renal 91% | CCRF-CEM leukemia 94.2% | MOLT-4 leukemia 84.2%

Cc1ccc(NC(=O)c2sc3nc(C)c(Br)c(C)c3c2N)cc1
inactive: SK-MEL-2 melanoma 82.6% | EKVX NSCLC 61.9% | SN12C renal 70.5% | UO-31 renal 65.4% | TK-10 renal 50.7% | ACHN renal 34.5% | CAKI-1 renal 74.3% | A498 renal 76.5% | CCRF-CEM leukemia 94.7% | MOLT-4 leukemia 90%

O=C(Nc1nc2ccc(C(=O)N3CCN(/C=C/c4ccccc4)CC3)cc2s1)c1ccc(NCCc2ccccc2)c([N+](=O)[O-])c1
inactive: SK-MEL-2 melanoma 87.6% | EKVX NSCLC 50.6% | SN12C renal 61.3% | UO-31 renal 37.8% | TK-10 renal 87.7% | ACHN renal 80.9% | CAKI-1 renal 50.6% | A498 renal 48.3% | CCRF-CEM leukemia 22.8% | MOLT-4 leukemia 27.4%

Cc1ccc(Nc2cc(N)nc(N)n2)cc1Cl
inactive: SK-MEL-2 melanoma 103% | EKVX NSCLC 67.7% | SN12C renal 104% | UO-31 renal 83.4% | TK-10 renal 111% | ACHN renal 101% | CAKI-1 renal 81.6% | A498 renal 101% | CCRF-CEM leukemia 96.6% | MOLT-4 leukemia 93.7%

CCCCNC(=O)CC1=C(C)/C(=C/c2[nH]c(-c3ccc[nH]3)cc2OC)N=C1C
active: UO-31 renal -5.12% | CAKI-1 renal 4.74% | A498 renal 3.74% | MOLT-4 leukemia 7.6%
inactive: SK-MEL-2 melanoma 22.1% | EKVX NSCLC 36.4% | SN12C renal 35.3% | TK-10 renal 33.5% | ACHN renal 13.7% | CCRF-CEM leukemia 27.2%
